Consider 34 compounds from ChEMBL document CHEMBL4513216, “Probing the Open Global Health Chemical Diversity Library for Multistage-Active Starting Points for Next-Generation Antimalarials” (ACS Infect Dis, 2020).

The structures appear in SMILES notation. Among all 68,000 compounds or so, about 2,700 (4%) showed an effect of 50% or more. Only a selection was taken, and strong results are over-represented in it overall.

This assay concerns Plasmodium berghei. The experiment in a line: Screen against P. berghei liver stage (PbLuc), transformed with Luciferase, at 2uM. The class given is functional, HepG2. Conditions: tested at 2 uM.
Turning to `CC(C)c1nc(CSc2nnc(C3CC3)n2CC(N)=O)no1`, the INHIBITION worked out at 53.55%.

For `CCn1cncc1CN(Cc1ccc(OC)cc1OC)CC1CCCO1` (centres undefined), the INHIBITION is recorded as 33.64%.

Consider `Cc1ccc(S(=O)(=O)NC(=O)CCOCC(C)C)s1`, for which the INHIBITION amounted to -13.12%.

Consider `Cc1nn(C)c(N2CCOCC2)c1CNCc1ccc(CO)c(F)c1`, for which the INHIBITION is recorded as 63.05%.

Take `C[C@H]1C[C@H]2CN(C(=O)CCc3ccccc3)CC[C@H]2O1`: the INHIBITION amounted to 65.32%.

Regarding `Cc1cc(NCCCNS(C)(=O)=O)nc2ccccc12`, the INHIBITION worked out at 20.88%.

As for `O=C(CCCOc1ccc(F)cc1F)N1CCCC1Cn1cccn1` (centres undefined), the INHIBITION is 6.12%.

Regarding `CC(C)c1noc(C(C)N2CCN(Cc3ccsc3)CC2)n1` (centres undefined), the INHIBITION came out at 60.31%.

On to `CN1CCC2(CCN(c3ncc(F)cn3)CC2)C1=O`, for which the INHIBITION stood at 34.19%.

Take `CCN(Cc1ccncc1)C(=O)c1cn(CCCc2ccccc2)nn1`: the INHIBITION amounted to 30.42%.

In the case of `Cc1nc(C)n(CC(C)C(=O)N2CCC(NS(C)(=O)=O)CC2)n1` (centres undefined), the INHIBITION is listed as 5.85%.

Turning to `O=C(CN1CCCCCC1=O)NCC1CCN(c2ccccc2)C1` (centres undefined), the INHIBITION worked out at -17.17%.

For the compound `O=S(=O)(NCC1(c2cccs2)CCCC1)c1cccnc1`, the INHIBITION came to 58.53%.

As to `COc1c(CNC2CCN(c3ncccn3)CC2)c(C(C)C)nn1C`, the INHIBITION was -79.53%.

Turning to `NCCC(=O)N1CCC2(CC1)CN(C(=O)Cc1ccc(Cl)cc1)CCO2`, the INHIBITION is 10.62%.

For the compound `O=c1[nH]c2nc(N3CCCC3)ncc2c(=O)n1-c1cccc(F)c1`, the INHIBITION is given as 22.51%.

Regarding `CN(Cc1ccon1)C(=O)CN1C(=O)OC(C)(C)C1=O`, the INHIBITION is reported as 70.76%.

For `CCO[C@H]1CO[C@@]2(CCCN(C(=O)c3ccc(OC)c(F)c3)C2)C1`, the INHIBITION is on record as 52.36%.

On to `O=C(CCNC(=O)C1CCCC1)NCc1cccnc1-n1cncn1`, for which the INHIBITION worked out at -18.67%.

On to `Cc1cc(-c2cnc(NCc3ccc4c(c3)OCO4)nc2C(C)C)on1`, for which the INHIBITION is -0.95%.

In the case of `Cc1csc(CN2CCC(C(=O)O)(n3ccc(-c4ccco4)n3)CC2)n1`, the INHIBITION is -8.84%.

For `CCn1c(CN2CCN(CC(N)=O)CC2)nc2c(F)cccc21`, the INHIBITION came out at 27.55%.

Take `CN(C)CCn1c2c(ccc1=O)CCN(C(=O)c1ccoc1)CC2`: the INHIBITION turned out to be 17.31%.

In the case of `CCOC(=O)N1CCC(C(=O)Nc2nnc(C(F)(F)F)[nH]2)CC1`, the INHIBITION was -22.24%.

Turning to `O=C(c1ccco1)N1C2CCC(O)(CC2)C1CO` (centres undefined), the INHIBITION was 3.38%.

`O=C(c1ccc(NC2CC2)nc1)N1CCCC(n2ccnc2)C1` (centres undefined): the INHIBITION is -5.3%.

With `O=C1C(Nc2nccn3cnnc23)CCN1c1cccc(Cl)c1` (centres undefined), the INHIBITION worked out at 34.89%.

Take `O=c1c2sccc2nc2n1CCN(Cc1ccc(F)c(F)c1)CC2`: the INHIBITION stood at 15.72%.

For `COCC1CN(C(=O)CC2Cc3ccccc3C2)Cc2c1cnn2C` (centres undefined), the INHIBITION turned out to be 56.25%.

On to `CN(C)c1ccc(CN2CCN(c3ccc(C#N)cc3)C(=O)C2)cn1`, for which the INHIBITION is -13.81%.

Turning to `Cc1ccn(CCC(=O)NCCc2ccco2)n1`, the INHIBITION is listed as -0.14%.

As to `Cc1nnc(C(C)N(C)Cc2c(C)nn(-c3ccccc3C)c2C)o1` (centres undefined), the INHIBITION is on record as 29.39%.

Take `CC(=O)Nc1nc(C(=O)N2CCCC(n3ccnc3)C2)cs1` (centres undefined): the INHIBITION worked out at 18.46%.

On to `Cc1cc(-c2cnc(N3CCC(C(N)=O)CC3)nc2C(C)C)on1`, for which the INHIBITION is -12.93%.
